Source: article PMC11006913
Positions count from the first letter of the chain named.

How the values were obtained:
Assay in all cases: PBM; 200 nM protein, PBS
Details in all cases: dsDNA, one strand shown
PAX4 [1] = biological target: T1, PAX4 (Homo sapiens, UniProt O43316 9-242, R200K)
T1 sequence: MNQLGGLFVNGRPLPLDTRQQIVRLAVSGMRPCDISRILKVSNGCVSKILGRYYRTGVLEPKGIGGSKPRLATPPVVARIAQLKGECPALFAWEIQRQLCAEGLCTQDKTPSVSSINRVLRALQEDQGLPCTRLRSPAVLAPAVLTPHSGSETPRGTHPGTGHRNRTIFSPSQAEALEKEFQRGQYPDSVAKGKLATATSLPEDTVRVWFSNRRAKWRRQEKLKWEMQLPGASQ

PAX4 [2] = biological target: T2, PAX4 (Homo sapiens, UniProt O43316 9-242)
T2 sequence: T1 sequence with K192R

PAX4 [3] = biological target: T3, PAX4 (Homo sapiens, UniProt O43316 9-242, R200Q)
T3 sequence: T1 sequence with K192Q

PAX4 [4] = biological target: T4, PAX4 (Homo sapiens, UniProt O43316 9-242, F177V)
T4 sequence: T1 sequence with F169V, K192R

PAX4 [5] = biological target: T5, PAX4 (Homo sapiens, UniProt O43316 9-242, F177Y)
T5 sequence: T1 sequence with F169Y, K192R

VAX1 [6] = biological target: VAX1 (Homo sapiens, UniProt Q5SQQ9 86-172)
Sequence of VAX1 (Homo sapiens, UniProt Q5SQQ9 86-172) (Q5SQQ9 86-172): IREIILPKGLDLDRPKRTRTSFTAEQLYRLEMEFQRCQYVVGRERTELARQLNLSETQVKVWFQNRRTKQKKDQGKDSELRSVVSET

VAX1 [7] = biological target: VAX1 (Homo sapiens, UniProt Q5SQQ9 86-172, T142I)
Sequence of VAX1 (Homo sapiens, UniProt Q5SQQ9 86-172, T142I) (Q5SQQ9 86-172 T142I): as the sequence (Q5SQQ9 86-172) above, with T57I counted along it

PAX4 [8] = biological target: T6, PAX4 (Homo sapiens, UniProt O43316 9-242, R227W)
T6 sequence: T1 sequence with K192R, R219W

VAX1 [9] = biological target: VAX1 (Homo sapiens, UniProt Q5SQQ9 86-172, K157R)
Sequence of VAX1 (Homo sapiens, UniProt Q5SQQ9 86-172, K157R) (Q5SQQ9 86-172 K157R): as the sequence (Q5SQQ9 86-172) above, with K72R counted along it

PROP1 [10] = biological target: PROP1 (Homo sapiens, UniProt O75360 56-141)
Sequence of PROP1 (Homo sapiens, UniProt O75360 56-141) (O75360 56-141): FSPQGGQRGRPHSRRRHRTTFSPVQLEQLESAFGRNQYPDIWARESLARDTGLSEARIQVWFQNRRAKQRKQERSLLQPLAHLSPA

PROP1 [11] = biological target: PROP1 (Homo sapiens, UniProt O75360 56-141, R99H)
Sequence of PROP1 (Homo sapiens, UniProt O75360 56-141, R99H) (O75360 56-141 R99H): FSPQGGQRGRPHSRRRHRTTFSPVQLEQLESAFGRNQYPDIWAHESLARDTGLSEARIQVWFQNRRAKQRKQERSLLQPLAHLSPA

PROP1 [12] = biological target: PROP1 (Homo sapiens, UniProt O75360 56-141, F88S)
Sequence of PROP1 (Homo sapiens, UniProt O75360 56-141, F88S) (O75360 56-141 F88S): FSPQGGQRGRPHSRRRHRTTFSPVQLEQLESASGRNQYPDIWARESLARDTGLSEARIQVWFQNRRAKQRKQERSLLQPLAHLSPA

| Sequence | binding signal (PAX4 [1]) | binding signal (PAX4 [2]) | binding signal (PAX4 [3]) | binding signal (PAX4 [4]) | binding signal (PAX4 [5]) | binding signal (VAX1 [6]) | binding signal (VAX1 [7]) | binding signal (PAX4 [8]) | binding signal (VAX1 [9]) | binding signal (PROP1 [10]) | binding signal (PROP1 [11]) | binding signal (PROP1 [12]) |
| --- | --- | --- | --- | --- | --- | --- | --- | --- | --- | --- | --- | --- |
| CAGGCAGG | 9.45 upbm affinity estimate (log intensity, higher = more binding, comparable within an allelic series) | 8.98 upbm affinity estimate (log intensity, higher = more binding, comparable within an allelic series) | 9.63 upbm affinity estimate (log intensity, higher = more binding, comparable within an allelic series) | 9.47 upbm affinity estimate (log intensity, higher = more binding, comparable within an allelic series) | 9.56 upbm affinity estimate (log intensity, higher = more binding, comparable within an allelic series) | 7.2 upbm affinity estimate (log intensity, higher = more binding, comparable within an allelic series) | 7.22 upbm affinity estimate (log intensity, higher = more binding, comparable within an allelic series) | 9.49 upbm affinity estimate (log intensity, higher = more binding, comparable within an allelic series) | 7 upbm affinity estimate (log intensity, higher = more binding, comparable within an allelic series) | – | – | – |
| CTAATCAG | 11.2 upbm affinity estimate (log intensity, higher = more binding, comparable within an allelic series) | 11.6 upbm affinity estimate (log intensity, higher = more binding, comparable within an allelic series) | 11.3 upbm affinity estimate (log intensity, higher = more binding, comparable within an allelic series) | 10.1 upbm affinity estimate (log intensity, higher = more binding, comparable within an allelic series) | 10.5 upbm affinity estimate (log intensity, higher = more binding, comparable within an allelic series) | – | – | 10.3 upbm affinity estimate (log intensity, higher = more binding, comparable within an allelic series) | – | – | – | – |
| ATTAGGGA | 11.1 upbm affinity estimate (log intensity, higher = more binding, comparable within an allelic series) | 11.5 upbm affinity estimate (log intensity, higher = more binding, comparable within an allelic series) | 11.2 upbm affinity estimate (log intensity, higher = more binding, comparable within an allelic series) | 10.1 upbm affinity estimate (log intensity, higher = more binding, comparable within an allelic series) | 10.3 upbm affinity estimate (log intensity, higher = more binding, comparable within an allelic series) | – | – | 10.4 upbm affinity estimate (log intensity, higher = more binding, comparable within an allelic series) | – | – | – | – |
| ATGTATTA | 11.5 upbm affinity estimate (log intensity, higher = more binding, comparable within an allelic series) | 11.8 upbm affinity estimate (log intensity, higher = more binding, comparable within an allelic series) | 11.4 upbm affinity estimate (log intensity, higher = more binding, comparable within an allelic series) | 10.8 upbm affinity estimate (log intensity, higher = more binding, comparable within an allelic series) | 11 upbm affinity estimate (log intensity, higher = more binding, comparable within an allelic series) | – | – | 11 upbm affinity estimate (log intensity, higher = more binding, comparable within an allelic series) | – | – | – | – |
| CGCCCGGC | 9.26 upbm affinity estimate (log intensity, higher = more binding, comparable within an allelic series) | 9.23 upbm affinity estimate (log intensity, higher = more binding, comparable within an allelic series) | 9.1 upbm affinity estimate (log intensity, higher = more binding, comparable within an allelic series) | 8.97 upbm affinity estimate (log intensity, higher = more binding, comparable within an allelic series) | 9.01 upbm affinity estimate (log intensity, higher = more binding, comparable within an allelic series) | – | – | 9.06 upbm affinity estimate (log intensity, higher = more binding, comparable within an allelic series) | – | – | – | – |
| CAGCCGGG | 9.16 upbm affinity estimate (log intensity, higher = more binding, comparable within an allelic series) | 9.21 upbm affinity estimate (log intensity, higher = more binding, comparable within an allelic series) | 9.22 upbm affinity estimate (log intensity, higher = more binding, comparable within an allelic series) | 9.02 upbm affinity estimate (log intensity, higher = more binding, comparable within an allelic series) | 9.05 upbm affinity estimate (log intensity, higher = more binding, comparable within an allelic series) | – | – | 9.17 upbm affinity estimate (log intensity, higher = more binding, comparable within an allelic series) | – | – | – | – |
| CCGGGCTC | 9.24 upbm affinity estimate (log intensity, higher = more binding, comparable within an allelic series) | 9.31 upbm affinity estimate (log intensity, higher = more binding, comparable within an allelic series) | 9.36 upbm affinity estimate (log intensity, higher = more binding, comparable within an allelic series) | 9.17 upbm affinity estimate (log intensity, higher = more binding, comparable within an allelic series) | 9.16 upbm affinity estimate (log intensity, higher = more binding, comparable within an allelic series) | – | – | 9.23 upbm affinity estimate (log intensity, higher = more binding, comparable within an allelic series) | – | – | – | – |
| GATATTAA | 11.2 upbm affinity estimate (log intensity, higher = more binding, comparable within an allelic series) | 11.5 upbm affinity estimate (log intensity, higher = more binding, comparable within an allelic series) | 11.2 upbm affinity estimate (log intensity, higher = more binding, comparable within an allelic series) | 10.3 upbm affinity estimate (log intensity, higher = more binding, comparable within an allelic series) | 10.5 upbm affinity estimate (log intensity, higher = more binding, comparable within an allelic series) | – | – | 10.6 upbm affinity estimate (log intensity, higher = more binding, comparable within an allelic series) | – | – | – | – |
| AGCTGCCG | 9.44 upbm affinity estimate (log intensity, higher = more binding, comparable within an allelic series) | 9.42 upbm affinity estimate (log intensity, higher = more binding, comparable within an allelic series) | 9.33 upbm affinity estimate (log intensity, higher = more binding, comparable within an allelic series) | 9.27 upbm affinity estimate (log intensity, higher = more binding, comparable within an allelic series) | 9.2 upbm affinity estimate (log intensity, higher = more binding, comparable within an allelic series) | – | – | 9.31 upbm affinity estimate (log intensity, higher = more binding, comparable within an allelic series) | – | – | – | – |
| CGCGCGCC | 9.3 upbm affinity estimate (log intensity, higher = more binding, comparable within an allelic series) | 9.28 upbm affinity estimate (log intensity, higher = more binding, comparable within an allelic series) | 9.36 upbm affinity estimate (log intensity, higher = more binding, comparable within an allelic series) | 9.21 upbm affinity estimate (log intensity, higher = more binding, comparable within an allelic series) | 9.31 upbm affinity estimate (log intensity, higher = more binding, comparable within an allelic series) | – | – | 9.28 upbm affinity estimate (log intensity, higher = more binding, comparable within an allelic series) | – | – | – | – |
| GCCGGGAC | 9.33 upbm affinity estimate (log intensity, higher = more binding, comparable within an allelic series) | 9.39 upbm affinity estimate (log intensity, higher = more binding, comparable within an allelic series) | 9.37 upbm affinity estimate (log intensity, higher = more binding, comparable within an allelic series) | 9.2 upbm affinity estimate (log intensity, higher = more binding, comparable within an allelic series) | 9.2 upbm affinity estimate (log intensity, higher = more binding, comparable within an allelic series) | – | – | 9.24 upbm affinity estimate (log intensity, higher = more binding, comparable within an allelic series) | – | 7.02 upbm affinity estimate (log intensity, higher = more binding, comparable within an allelic series) | 6.96 upbm affinity estimate (log intensity, higher = more binding, comparable within an allelic series) | 6.46 upbm affinity estimate (log intensity, higher = more binding, comparable within an allelic series) |
| GAATTAAC | 11.6 upbm affinity estimate (log intensity, higher = more binding, comparable within an allelic series) | 12.2 upbm affinity estimate (log intensity, higher = more binding, comparable within an allelic series) | 11.9 upbm affinity estimate (log intensity, higher = more binding, comparable within an allelic series) | 10.4 upbm affinity estimate (log intensity, higher = more binding, comparable within an allelic series) | 11 upbm affinity estimate (log intensity, higher = more binding, comparable within an allelic series) | – | – | 10.8 upbm affinity estimate (log intensity, higher = more binding, comparable within an allelic series) | – | – | – | – |
| ACGAATTA | 11.6 upbm affinity estimate (log intensity, higher = more binding, comparable within an allelic series) | 12.1 upbm affinity estimate (log intensity, higher = more binding, comparable within an allelic series) | 11.7 upbm affinity estimate (log intensity, higher = more binding, comparable within an allelic series) | 10.3 upbm affinity estimate (log intensity, higher = more binding, comparable within an allelic series) | 11 upbm affinity estimate (log intensity, higher = more binding, comparable within an allelic series) | – | – | 10.8 upbm affinity estimate (log intensity, higher = more binding, comparable within an allelic series) | – | – | – | – |
| CGACCTGC | 9.47 upbm affinity estimate (log intensity, higher = more binding, comparable within an allelic series) | 9.54 upbm affinity estimate (log intensity, higher = more binding, comparable within an allelic series) | 9.42 upbm affinity estimate (log intensity, higher = more binding, comparable within an allelic series) | 9.26 upbm affinity estimate (log intensity, higher = more binding, comparable within an allelic series) | 9.33 upbm affinity estimate (log intensity, higher = more binding, comparable within an allelic series) | – | – | 9.35 upbm affinity estimate (log intensity, higher = more binding, comparable within an allelic series) | – | – | – | – |
